This passage reports binding signal results from paper PMC13541613, “GHT-SELEX demonstrates unexpectedly high intrinsic sequence specificity and complex DNA binding of many human transcription factors”.

Assay in all cases: HT-SELEX; 20 mM HEPES pH 7, 140 mM KCl, 5 mM NaCl, 1 mM K2HPO4, 2 mM MgSO4, 100 uM EGTA, ZnSO4, 0.1% Tween20; room temperature, 1 h; high values mean tight binding
What all share (conditions): protein: ivt; tags: eGFP (N-terminal); dsDNA, one strand shown

Assay [1] concerns the target ZNF721 full-length (Homo sapiens, UniProt Q8TF20-2 1-923). Summed up:
(§1)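 In HEPES/KCl low-stringency buffer with Tween20, a bead-immobilised tagged transcription factor (full-length or DNA-binding-domain fragment, from HEK293 lysate or cell-free extract) was incubated with a randomized 40-base DNA library for 1 h at room temperature. DNA retained after washing was heat-eluted, amplified by PCR over successive cycles and Illumina-sequenced, giving ~3 million 60 bp reads per sample. The reported binding signal, a relative k-mer count in those selected reads, rises with tighter binding.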

Assay [2] addresses ZNF721 DBD2 (Homo sapiens, UniProt Q8TF20-2 395-923). Put shortly:
as §1

Assay [3] deals with ZNF721 DBD1 (Homo sapiens, UniProt Q8TF20-2 29-461). Put shortly: as §1
Chain of ZNF721 DBD1 (Q8TF20 17-449): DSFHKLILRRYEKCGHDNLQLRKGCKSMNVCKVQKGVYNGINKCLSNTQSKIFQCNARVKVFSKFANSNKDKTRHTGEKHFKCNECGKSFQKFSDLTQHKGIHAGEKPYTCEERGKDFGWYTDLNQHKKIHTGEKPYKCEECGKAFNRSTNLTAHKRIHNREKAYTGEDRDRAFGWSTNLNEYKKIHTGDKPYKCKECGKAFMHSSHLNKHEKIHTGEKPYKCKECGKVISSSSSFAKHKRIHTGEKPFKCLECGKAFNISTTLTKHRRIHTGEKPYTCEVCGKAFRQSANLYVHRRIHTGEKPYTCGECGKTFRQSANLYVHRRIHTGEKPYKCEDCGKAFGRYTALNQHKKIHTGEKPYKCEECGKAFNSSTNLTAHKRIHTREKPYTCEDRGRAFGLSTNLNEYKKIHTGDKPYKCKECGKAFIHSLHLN

Chain of ZNF721 full-length (Q8TF20 other isoform, or with tags, fused parts or gaps): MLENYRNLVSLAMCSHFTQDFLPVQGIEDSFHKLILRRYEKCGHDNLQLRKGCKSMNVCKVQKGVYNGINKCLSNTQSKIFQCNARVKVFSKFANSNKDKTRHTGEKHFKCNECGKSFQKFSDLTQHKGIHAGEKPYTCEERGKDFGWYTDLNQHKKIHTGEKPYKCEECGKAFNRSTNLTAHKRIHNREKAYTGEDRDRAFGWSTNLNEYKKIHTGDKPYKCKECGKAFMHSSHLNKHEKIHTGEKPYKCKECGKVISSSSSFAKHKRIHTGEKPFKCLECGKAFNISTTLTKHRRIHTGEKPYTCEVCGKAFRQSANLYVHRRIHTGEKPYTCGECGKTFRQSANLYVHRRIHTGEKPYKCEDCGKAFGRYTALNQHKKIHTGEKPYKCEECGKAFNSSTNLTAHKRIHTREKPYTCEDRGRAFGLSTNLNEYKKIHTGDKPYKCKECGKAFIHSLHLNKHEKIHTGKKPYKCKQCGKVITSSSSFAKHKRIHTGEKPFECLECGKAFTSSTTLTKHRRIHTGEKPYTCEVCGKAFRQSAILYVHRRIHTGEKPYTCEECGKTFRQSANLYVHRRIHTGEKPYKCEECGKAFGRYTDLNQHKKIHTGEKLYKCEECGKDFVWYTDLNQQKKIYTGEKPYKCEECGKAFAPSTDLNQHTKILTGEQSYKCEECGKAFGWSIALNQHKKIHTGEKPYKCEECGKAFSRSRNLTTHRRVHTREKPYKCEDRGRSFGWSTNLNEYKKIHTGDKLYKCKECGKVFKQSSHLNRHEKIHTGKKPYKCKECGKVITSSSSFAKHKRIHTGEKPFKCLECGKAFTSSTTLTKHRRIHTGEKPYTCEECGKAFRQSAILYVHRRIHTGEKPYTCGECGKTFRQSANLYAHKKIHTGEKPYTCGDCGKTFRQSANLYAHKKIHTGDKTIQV
Chain of ZNF721 DBD2 (Q8TF20 383-911): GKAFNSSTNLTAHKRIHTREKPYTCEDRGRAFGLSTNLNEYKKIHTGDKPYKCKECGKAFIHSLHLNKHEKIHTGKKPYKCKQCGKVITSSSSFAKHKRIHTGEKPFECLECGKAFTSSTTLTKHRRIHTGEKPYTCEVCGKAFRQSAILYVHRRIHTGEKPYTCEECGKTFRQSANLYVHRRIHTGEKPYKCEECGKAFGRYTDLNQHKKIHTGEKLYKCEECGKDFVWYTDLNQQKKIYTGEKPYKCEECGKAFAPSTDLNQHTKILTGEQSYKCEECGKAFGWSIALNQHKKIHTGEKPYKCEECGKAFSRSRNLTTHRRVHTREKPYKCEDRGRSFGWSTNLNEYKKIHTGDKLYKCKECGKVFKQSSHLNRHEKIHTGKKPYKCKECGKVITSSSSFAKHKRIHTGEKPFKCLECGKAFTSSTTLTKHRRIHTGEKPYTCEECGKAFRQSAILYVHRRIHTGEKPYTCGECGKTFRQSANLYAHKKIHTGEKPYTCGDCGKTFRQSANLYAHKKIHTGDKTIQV

For ACAGCATCCC, the binding signal in assay [1] is 0.114 relative 10-mer count; in assay [2] it was 0.088 relative 10-mer count.

Take AAACAGGGTT: the binding signal in assay [1] was determined as 0.271 relative 10-mer count; in assay [2] it was 0.368 relative 10-mer count.

For AAACAGGATA, the binding signal in assay [1] worked out at 0.111 relative 10-mer count; in assay [2], 0.121 relative 10-mer count.

Regarding AAACAAACAG, the binding signal in assay [1] was determined as 0.143 relative 10-mer count; in assay [2], 0.0858 relative 10-mer count.

For the sequence CCCCCACCGC, the figures for the binding signal in assay [1], in assay [3] and in assay [2] were 0.192 relative 10-mer count, 0.00936 relative 10-mer count and 0.00479 relative 10-mer count, respectively.

As for AAAACAGCAG, the values for the binding signal in assay [1] and in assay [2] were 0.243 relative 10-mer count and 0.264 relative 10-mer count, respectively.

CCCCCCACGC: the binding signal in assay [1] was determined as 0.139 relative 10-mer count; in assay [3] it was 0.00404 relative 10-mer count; in assay [2] it was 0.00324 relative 10-mer count.

Regarding AACCCTGCTT, the binding signal in assay [1] was determined as 0.197 relative 10-mer count; in assay [2] it was 0.258 relative 10-mer count.

On to ACAAAGCAGC, for which the binding signal in assay [1] was found to be 0.189 relative 10-mer count; in assay [2] it was 0.238 relative 10-mer count.

In the case of AAACAGGGTA, the binding signal in assay [1] turned out to be 0.175 relative 10-mer count; in assay [2] it was 0.22 relative 10-mer count.

As for CCACACACCC, the binding signal in assay [1] stood at 0.105 relative 10-mer count; in assay [3], 0.00321 relative 10-mer count; in assay [2], 0.00312 relative 10-mer count.

AAAGAAACAG: the binding signal in assay [1] is 0.126 relative 10-mer count; in assay [2] it was 0.119 relative 10-mer count.

Turning to CCACCGTCCC, the binding signal came to 0.112 relative 10-mer count in assay [1], 0.00491 relative 10-mer count in assay [3] and 0.00467 relative 10-mer count in assay [2].

In the case of ACAGAGTACC, the binding signal was determined as 0.123 relative 10-mer count in assay [1] and 0.152 relative 10-mer count in assay [2].

In the case of AAACAGTGTA, the binding signal in assay [1] worked out at 0.179 relative 10-mer count; in assay [2], 0.225 relative 10-mer count.

AGAAAAACAG: the binding signal in assay [1] is 0.178 relative 10-mer count; in assay [2], 0.208 relative 10-mer count.

On to AAAAACAGTG, for which the results for the binding signal in assay [1] and in assay [2] were 0.406 relative 10-mer count and 0.517 relative 10-mer count, respectively.

AACAGCATGC: the binding signal in assay [1] worked out at 0.113 relative 10-mer count; in assay [2], 0.163 relative 10-mer count.

With ACAAAACAGT, the binding signal stood at 0.115 relative 10-mer count in assay [1] and 0.123 relative 10-mer count in assay [2].

For AAAAACAGAG, the binding signal amounted to 0.212 relative 10-mer count in assay [1] and 0.213 relative 10-mer count in assay [2].

For the sequence AAAACAGCAC, the binding signal worked out at 0.279 relative 10-mer count in assay [1] and 0.306 relative 10-mer count in assay [2].

AAAACTAGCA: the binding signal in assay [1] was 0.127 relative 10-mer count; in assay [2], 0.173 relative 10-mer count.

Regarding CAGAGTACCC, the binding signal in assay [1] is 0.125 relative 10-mer count; in assay [2] it was 0.18 relative 10-mer count.

As to CTGTTTTTTC, the binding signal amounted to 0.357 relative 10-mer count in assay [1] and 0.365 relative 10-mer count in assay [2].

As to ACAGCGTCTC, the binding signal was 0.212 relative 10-mer count in assay [1] and 0.344 relative 10-mer count in assay [2].

For the sequence CAGTGTTACC, the binding signal in assay [1] was found to be 0.128 relative 10-mer count; in assay [2], 0.259 relative 10-mer count.

Turning to AAACGAACAG, the binding signal in assay [1] was 0.126 relative 10-mer count; in assay [2] it was 0.0771 relative 10-mer count.

In the case of AAACAGCGTC, the results for the binding signal in assay [1] and in assay [2] were 0.206 relative 10-mer count and 0.277 relative 10-mer count, respectively.

For the sequence AAAAAACAGA, the binding signal amounted to 0.261 relative 10-mer count in assay [1] and 0.219 relative 10-mer count in assay [2].

In the case of AAAGCAGCGT, the figures for the binding signal in assay [1], in assay [3] and in assay [2] were 0.371 relative 10-mer count, 0.00115 relative 10-mer count and 0.512 relative 10-mer count, respectively.

For the sequence AAGAAAACAG, the values for the binding signal in assay [1] and in assay [2] were 0.177 relative 10-mer count and 0.222 relative 10-mer count, respectively.

Turning to CCCACCACAC, the binding signal in assay [1] was determined as 0.155 relative 10-mer count; in assay [3], 0.00583 relative 10-mer count; in assay [2], 0.00947 relative 10-mer count.

In the case of AAAACAGTAC, the binding signal in assay [1] worked out at 0.126 relative 10-mer count; in assay [2] it was 0.166 relative 10-mer count.
